The results in this text go back to PubChem BioAssay (NCATS).

Values joined by “and” are separate entries in the source; they are usually repeats but may differ in a detail not shown here. Identical values can stand only once. A number with no mark means an inactive call. Results filed as inconclusive are left out. Some structures have more than one record in an assay (separate samples or runs), and their calls can disagree. Active and inactive are the calls of the source. Unless noted, calls follow the shape of the dose curve; as a rule, active = well fitted curve in the direction sought with a large enough effect; inconclusive = small, poorly fitted or top-dose-only effect, or another doubt; inactive = no such curve, though single readings can be large; an effect the other way counts as inactive or inconclusive.

Test system in one assay: not listed separately
As to the kind of experiment: Drug repurposing screens with cells derived from glioblastoma tumor samples (AID 1345199). Also: nearly all actives have a fitted effect of over 40% in size. Also: potency is read from the fitted curve at half-maximal effect. As to activity, negative = cell killing: % is scaled to controls: 0 for no effect and ±100 for the full control effect. As to conditions: GBM patient neurospheres viability, ATP luminescence, 48 h; tumour line A. In outline:
(§1)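 Primary testing used CD133+ neurospheres from four GBM patients, seven concentrations, 48 h exposure and ATP-based viability; confirmation added three slower-growing patient lines.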
As to `CCCCCC[C@@H](O)C/C=C\CCCCCCCC(=O)O`, the Potency was 20 µM (active).

Consider `C#C[C@]1(O)CC[C@H]2[C@@H]3CCc4cc(O)ccc4[C@H]3CC[C@@]21C`, for which the Potency was 12.6 µM (active). Same read-out and setting: the result for `CN1[C@@H](CC(=O)c2ccccc2)CCC[C@H]1C[C@H](O)c1ccccc1` reads 10 µM (active); that for `C[S+](CC[C@H](N)C(=O)O)C[C@H]1O[C@@H](n2cnc3c(N)ncnc32)[C@H](O)[C@@H]1O` (some centres undefined), 7.08 µM (active). The same measure, in the same setting: the result for `COc1cc(/C=C/C(=O)CC(=O)/C=C/c2ccc(O)c(OC)c2)ccc1O` reads 12.6 µM (active).

For another assay, the system named is astro (control astrocytes). Described as above. As to conditions: viability, ATP luminescence, 48 h; series mostly up to 45.9 µM; activity, negative = cell killing: at the top concentration. The essentials:
as §1
Regarding `C[N+](C)(C)CCOP(=O)(O)OP(=O)([O-])OC[C@H]1O[C@@H](n2ccc(N)nc2=O)[C@H](O)[C@@H]1O`, the Potency entry is “inactive”.

Consider `CO[C@H]1C[C@@H]2CC[C@@H](C)[C@@](O)(O2)C(=O)C(=O)N2CCCC[C@H]2C(=O)O[C@H]([C@H](C)C[C@@H]2CC[C@@H](O)[C@H](OC)C2)CC(=O)[C@H](C)C=C(C)[C@@H](O)[C@@H](OC)C(=O)[C@H](C)C[C@H](C)/C=C/C=CC=C1C`, for which the Potency was 35.5 µM (active).

For `CC(C)Cc1ccc([C@H](C)C(=O)O)cc1`, the “activity, negative = cell killing” value is -15%. As to `CO/N=C(\C(=O)N[C@@H]1C(=O)N2C(C(=O)O)=C(COC(C)=O)CS[C@H]12)c1csc(N)n1` (stereo in doubt), the “activity, negative = cell killing” value is -13.1%. For `CC(=O)[C@]1(O)Cc2c(O)c3c(c(O)c2[C@@H](O[C@H]2C[C@H](N)[C@H](O)[C@H](C)O2)C1)C(=O)c1c(O)cccc1C3=O`, the Potency was 501 nM (active) and 562 nM (active).

On to `C=CC(N)CCC(=O)O` (centres undefined), for which the “activity, negative = cell killing” value is 4.62%.

For the molecule `CCCCCC[C@@H](O)C/C=C\CCCCCCCC(=O)O`, the Potency result is “inactive”. `CC[C@H]1OC(=O)[C@H](C)C(=O)[C@H](C)[C@@H](O[C@@H]2O[C@H](C)C[C@H](N(C)C)[C@H]2O)[C@](C)(OC)C[C@@H](C)C(=O)[C@H](C)[C@H]2N(CCCCn3cnc(-c4cccnc4)c3)C(=O)O[C@]12C`: the “activity, negative = cell killing” value was -7.24%. Still for that read-out and setting: the result for `CN1[C@@H](CC(=O)c2ccccc2)CCC[C@H]1C[C@H](O)c1ccccc1` reads -26.8%. For `CC1(C)C[C@@H]1C(=O)N/C(=C\CCCCSC[C@H](N)C(=O)O)C(=O)O`, the Potency result was “inactive”.

On to `O=C(O)[C@H](O)[C@@H](O)[C@H](O)[C@H](O)CO`, for which the Potency result was “inactive”. As to `O=C(O)/C=C/C(O)c1ccc(Cl)cc1` (centres undefined), the “activity, negative = cell killing” value was -3.33%.

Test system in a further assay: not listed separately
As to the kind of experiment: qHTS assay to identify inhibitors of the type 1 interferon - major histocompatibility complex class I in skeletal muscle: Counter screen cell viability and HiBit confirmation (AID 1347412). Also: nearly all actives have a fitted effect of over 60% in size. Also: potency is read from the fitted curve at half-maximal effect. As to activity change, negative = inhibition: % is scaled to controls: 0 for no effect and ±100 for the full control effect. As to conditions: iHSKM muscle cells + IFN-b, HiBiT or CellTiter-Glo, 24 h; HiBiT. In outline: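 Human myoblast knock-in line, 4.0 ng/ml IFN-beta stimulation, 24 h compound treatment. Endpoints: HiBiT lytic luminescence (HLA-B level) and CellTiter Glo (ATP). Dosing 12 concentrations, 3-fold steps, 46 uM highest final.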
In the case of `COc1ccc(/C=C2\COc3ccc(C)cc3C2=O)cc1O`, the Potency was 14 µM (active). On the same count and under the same terms, the result for `Cc1ccc(S(=O)(=O)/C=C/C#N)cc1` reads 5.57 µM (active).

For the molecule `CC(C)(C)c1ccc(S(=O)(=O)/C=C/C#N)cc1`, the Potency was 2.79 µM (active). Same read-out and setting: then `O=C(Nc1ccncc1)c1cc([N+](=O)[O-])ccc1Cl`, with 15.7 µM (active); and `CCOC(=O)N1CCN(/[N+]([O-])=N/Oc2ccc([N+](=O)[O-])cc2[N+](=O)[O-])CC1`, with 6.25 µM (active). Same read-out and setting: the result for `O=[N+]([O-])c1ccc2c(c1)S(=O)(=O)C=C2` reads 1.76 µM (active); that for `O=C1C(SCCO)=C(SCCO)C(=O)c2ccccc21`, 2.79 µM (active).

The assay is the same for the next values; noted with them: iHSKM muscle cells + IFN-b, HiBiT or CellTiter-Glo, 24 h; Viability.
In the case of `Cc1ccc(S(=O)(=O)/C=C/C#N)cc1`, the Potency was 17.6 µM (active).

On to `CC(C)(C)c1ccc(S(=O)(=O)/C=C/C#N)cc1`, for which the Potency is 11.1 µM (active). The same measure, in the same setting: the result for `O=C1C(SCCO)=C(SCCO)C(=O)c2ccccc21` reads 4.97 µM (active).

Staying with this assay, now noted: iHSKM muscle cells + IFN-b, HiBiT or CellTiter-Glo, 24 h; Viability; at 45.9 µM (top of the series).
As to `COc1ccc(/C=C2\COc3ccc(C)cc3C2=O)cc1O`, the activity change, negative = inhibition is -21.6%.

Turning to `CCOC(=O)C1=C(C)NC(C)=C(C(=O)OCC)C1c1c(F)c(F)c(F)c(F)c1F`, the activity change, negative = inhibition is 9.02%. Turning to `N#C/C(=C\c1ccc(-c2cc(Cl)ccc2Cl)o1)C(=O)Nc1cccc2ncccc12`, the activity change, negative = inhibition is -18.8%. Regarding `OCC1O[C@H]([S-])[C@H](O)[C@@H](O)[C@@H]1O.[Au+]` (some centres undefined), the activity change, negative = inhibition is -5.66%. Still for that read-out and setting: the result for `O=C(NOCC1CC1)c1cc(Br)c(F)c(F)c1Nc1ccc(I)cc1Cl` reads -18.5%; that for `O=S(=O)(c1cccc2c(I)cccc12)N1CCCNCC1`, -12.4%. As to `O=C(Nc1ccncc1)c1cc([N+](=O)[O-])ccc1Cl`, the activity change, negative = inhibition is -27.4%. In the case of `CCOC(=O)N1CCN(/[N+]([O-])=N/Oc2ccc([N+](=O)[O-])cc2[N+](=O)[O-])CC1`, the activity change, negative = inhibition is 17.2%.

For another assay, the target named is Nuclear receptor subfamily 1 group I member 2 (Rattus norvegicus) (UniProt Q9R1A7). As to the kind of experiment: qHTS assay for small molecule activators of the rat pregnane X receptor (rPXR) signaling pathway (AID 651751; call rule not given here; also: 0% is about no effect). The conditions noted are these: rPXR reporter cells, luciferase (One-Glo), 24 h. Background: Quantitative high-throughput screening tests each substance at several concentrations.
Chain of Nuclear receptor subfamily 1 group I member 2 (Rattus norvegicus) (Q9R1A7 whole entry, looked up): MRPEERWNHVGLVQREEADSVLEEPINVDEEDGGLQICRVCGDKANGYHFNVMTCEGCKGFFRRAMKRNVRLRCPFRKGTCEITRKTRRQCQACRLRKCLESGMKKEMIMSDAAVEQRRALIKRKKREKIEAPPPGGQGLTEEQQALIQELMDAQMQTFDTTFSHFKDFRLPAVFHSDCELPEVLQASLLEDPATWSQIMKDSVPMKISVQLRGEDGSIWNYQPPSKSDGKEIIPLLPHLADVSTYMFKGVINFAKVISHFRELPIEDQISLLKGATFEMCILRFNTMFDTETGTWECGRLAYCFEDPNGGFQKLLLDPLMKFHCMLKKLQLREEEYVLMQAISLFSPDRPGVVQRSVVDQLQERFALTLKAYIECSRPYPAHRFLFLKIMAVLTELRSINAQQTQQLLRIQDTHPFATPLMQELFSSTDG
Turning to `CN(C)CCC(c1ccc(Cl)cc1)c1ccccn1` (centres undefined), the max response is 3.17%. Same read-out and setting: then `Oc1ccccc1O`, with 2.32%. On the same count and under the same terms, the result for `CC(C)NCC(O)COc1cccc2ccccc12` (centres undefined) reads 2% and 7.81%. For `O=C(Nc1ccccc1)c1cc([N+](=O)[O-])ccc1Cl`, the max response is -1.59%. On the same count and under the same terms, then `CN1CCC[C@H]1c1cccnc1`, with 4.53% and 0.248%.

Test system in the next assay: not listed separately
As to the kind of experiment: qHTS assay for small molecule activators of the human pregnane X receptor (PXR) signaling pathway (AID 720659; call rule not given here; also: 0% is about no effect). The conditions noted are these: DPX-2 HepG2 CYP3A4-luciferase, 24 h; series mostly up to 92.3 µM; activation: at the top concentration.
Regarding `CN(C)CCC(c1ccc(Cl)cc1)c1ccccn1` (centres undefined), the “activation” value was 5.19%.

As to `Oc1ccccc1O`, the “activation” value was -3.07%. Turning to `O=C(O)[C@H](O)[C@@H](O)[C@H](O)[C@H](O)CO`, the “activation” value was 4.89%. For `CN1CCC[C@H]1c1cccnc1`, the molecule was classed as inactive.
